“And” between values parts separate entries of the source, which are not always exact repeats. Equal values may be shown once. Records with an inconclusive call do not appear. A call without a number means that no potency is given here. Values without a mark were called inactive. The source made the active and inactive calls. The call rests on the fitted dose curve; in most records, active means well fitted cell-killing curve with a large enough effect; inconclusive means small, poorly fitted or top-dose-only effect; inactive means no such curve, though single readings can be large or run the other way.
Assay: qHTS of pediatric cancer cell lines to identify multiple opportunities for drug repurposing: Primary screen for MG 63 (6-TG R) cells (AID 1347105); further: nearly all actives have a fitted effect of over 50% in size
Conditions: MG 63 (6-TG R) viability, CellTiter-Glo, 48 h; series mostly up to 46 µM; activity change, negative = cytotoxic: at the top concentration
Outline: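 Luminescence from CellTiter-Glo served as readout of metabolically active cells after 48 h compound exposure. Titrations: MIPE 11-point, from 0.78 nM; NPC 8-point, from 0.59 nM (final). Concentration-response curves came straight from the primary screen.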
Potency means the concentration at half of the fitted maximal effect.

Structure (SMILES)	activity change, negative = cytotoxic [%]	Potency
OCc1ccc(-c2nn(Cc3ccccc3)c3ccccc23)o1	-10.1	
CN(CCOc1ccc(CC2SC(=O)NC2=O)cc1)c1ccccn1 (stereo unspecified)		inactive
CCc1c2c(nc3ccc(OC(=O)N4CCC(N5CCCCC5)CC4)cc13)-c1cc3c(c(=O)n1C2)COC(=O)[C@]3(O)CC		21.1 µM (active) and 1.48 µM (active)
CCn1cc(C(=O)O)c(=O)c2cc(F)c(N3CCNCC3)nc21		inactive
C[C@@H]1CN(c2c(F)c(N)c3c(=O)c(C(=O)O)cn(C4CC4)c3c2F)C[C@H](C)N1		inactive
CO[C@@]12[C@H](COC(N)=O)C3=C(C(=O)C(C)=C(N)C3=O)N1C[C@@H]1N[C@@H]12		14.8 µM (active)
C#CCN[C@@H]1CCc2ccccc21		inactive
NCCCC(O)(P(=O)(O)O)P(=O)(O)O		inactive
O=C(O)c1cc(=O)[nH]c(=O)[nH]1		inactive
CCOC(=O)c1ccc(OC(=O)CCCCCN=C(N)N)cc1		inactive
Cc1oc(=O)oc1CN1CCN(c2cc3c(cc2F)c(=O)c(C(=O)O)c2n3C(C)S2)CC1 (stereo unspecified)		inactive
O=C(O)CCn1c2c(c3ccccc31)C[C@H](NS(=O)(=O)c1ccc(F)cc1)CC2		inactive
COc1ccc2c(c1)c(CC(=O)OCC(=O)O)c(C)n2C(=O)c1ccc(Cl)cc1		inactive
CCCCc1oc2ccc(NS(C)(=O)=O)cc2c1C(=O)c1ccc(OCCCN(CCCC)CCCC)cc1		21.1 µM (active)
Cc1noc(NS(=O)(=O)c2ccc(N)cc2)c1C		inactive
CCN(C)C(=O)Oc1cccc([C@H](C)N(C)C)c1		inactive

Source: PubChem BioAssay (NCATS)
